# Where “and” joins values, the source holds several entries; their conditions need not be identical. Equal entries are not always repeated. Results filed as inconclusive are left out. Entries that show only a call come without a potency. Some compounds were tested as several samples or in several runs, with calls that do not always agree. Calls of active or inactive are those of the source. Unless noted, the call rests on the fitted dose curve.
# Experiments:
# [1] = Cytotoxicity counterscreen for inhibitors of SARS-CoV-2 cell entry (AID 1645845); further: nearly all actives have a fitted effect of over 50% in size
# Outline: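 After a 15 min room-temperature ATPLite 1step step, luminescence reflected ATP remaining in HEK293-ACE2 cells exposed to compound for 1 h plus 48 h at 37 C, with percent activity set by cell and no-cell controls.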
# [2] = Primary qHTS to identify inhibitors of SARS-CoV-2 cell entry (AID 1645846); conditions: activity change, negative = inhibition: at 57.1 µM (top of the series) unless noted; further: nearly all actives have a fitted effect of over 45% in size; further: potency means the concentration at half of the fitted maximal effect
# Outline: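 Entry measured by luciferase signal 48 h after adding SARS-CoV-2-S pseudotyped MLV particles to HEK293-ACE2 cells preincubated 1 h with compounds. Normalisation: bald particles and spike particles.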
# Papain (Carica papaya) = Papain (Carica papaya) (UniProt P00784); experiment: Primary qHTS assay for inhibitors of the protease papain (AID 1645873; active means well fitted curve in the direction sought with a large enough effect; an effect the other way counts as inactive or inconclusive;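 further: papain turnover of Z-FR-AMC read as the AMC fluorescence gain over 10 min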)
# [3] = Primary qHTS for inhibitors of nuclear receptor binding SET domain protein 2 (NSD2) in an isogenic RCH-ACV NSD2 p.E1099K mutant (9B) (AID 1645876; active means well fitted curve in the direction sought with a large enough effect; an effect the other way counts as inactive or inconclusive; further: potency means the concentration at half of the fitted maximal effect; nearly all actives have a fitted effect of over 70% in size)
# [4] = Primary qHTS for inhibitors of nuclear receptor binding SET domain protein 2 (NSD2) in an RCH-ACV wild type WT cells (2C) (AID 1645877; active means well fitted curve in the direction sought with a large enough effect; an effect the other way counts as inactive or inconclusive; further: potency means the concentration at half of the fitted maximal effect; nearly all actives have a fitted effect of over 70% in size)
# [5] = target: Rap guanine nucleotide exchange factor 3 (Homo sapiens) (UniProt O95398); experiment: Confirmatory qHTS for antagonist of cAMP-regulated guanine nucleotide exchange factor 3 (EPAC1) (AID 1645880; active means well fitted curve in the direction sought with a large enough effect; an effect the other way counts as inactive or inconclusive; further: nearly all actives have a fitted effect of over 55% in size)
# Outline: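 Released BODIPY-GDP fluoresces less than Rap1-bound BODIPY-GDP; the signal is followed at 480/540 nm at 5-min intervals over 30 min, after 5 min at room temperature. Reactions contain 100 nM EPAC1, 250 nM RAP1B-BODIPY-GDP and 50 uM GDP; results are normalized to ATA and DMSO.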
# [6] = target: Rap guanine nucleotide exchange factor 3 (Homo sapiens) (UniProt O95398); experiment: Confirmatory qHTS for agonist of cAMP-regulated guanine nucleotide exchange factor 3 (EPAC1) (AID 1645881; active means well fitted curve in the direction sought with a large enough effect; an effect the other way counts as inactive or inconclusive;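 further: EPAC1 catalysed release of BODIPY-GDP from Rap1B seen as fluorescence loss; nearly all actives have a fitted effect of over 75% in size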)
# [7] = target: Rap guanine nucleotide exchange factor 4 (Homo sapiens) (UniProt Q8WZA2); experiment: Confirmatory qHTS for agonist of cAMP-regulated guanine nucleotide exchange factor 4 (EPAC2) (AID 1645884; active means well fitted curve in the direction sought with a large enough effect; an effect the other way counts as inactive or inconclusive;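 further: nucleotide exchange releases bodipy-GDP from Rap1 and this lowers its fluorescence; nearly all actives have a fitted effect of over 65% in size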)
# Rap guanine nucleotide exchange factor 4 (Homo sapiens), sequence (Q8WZA2 whole entry, looked up): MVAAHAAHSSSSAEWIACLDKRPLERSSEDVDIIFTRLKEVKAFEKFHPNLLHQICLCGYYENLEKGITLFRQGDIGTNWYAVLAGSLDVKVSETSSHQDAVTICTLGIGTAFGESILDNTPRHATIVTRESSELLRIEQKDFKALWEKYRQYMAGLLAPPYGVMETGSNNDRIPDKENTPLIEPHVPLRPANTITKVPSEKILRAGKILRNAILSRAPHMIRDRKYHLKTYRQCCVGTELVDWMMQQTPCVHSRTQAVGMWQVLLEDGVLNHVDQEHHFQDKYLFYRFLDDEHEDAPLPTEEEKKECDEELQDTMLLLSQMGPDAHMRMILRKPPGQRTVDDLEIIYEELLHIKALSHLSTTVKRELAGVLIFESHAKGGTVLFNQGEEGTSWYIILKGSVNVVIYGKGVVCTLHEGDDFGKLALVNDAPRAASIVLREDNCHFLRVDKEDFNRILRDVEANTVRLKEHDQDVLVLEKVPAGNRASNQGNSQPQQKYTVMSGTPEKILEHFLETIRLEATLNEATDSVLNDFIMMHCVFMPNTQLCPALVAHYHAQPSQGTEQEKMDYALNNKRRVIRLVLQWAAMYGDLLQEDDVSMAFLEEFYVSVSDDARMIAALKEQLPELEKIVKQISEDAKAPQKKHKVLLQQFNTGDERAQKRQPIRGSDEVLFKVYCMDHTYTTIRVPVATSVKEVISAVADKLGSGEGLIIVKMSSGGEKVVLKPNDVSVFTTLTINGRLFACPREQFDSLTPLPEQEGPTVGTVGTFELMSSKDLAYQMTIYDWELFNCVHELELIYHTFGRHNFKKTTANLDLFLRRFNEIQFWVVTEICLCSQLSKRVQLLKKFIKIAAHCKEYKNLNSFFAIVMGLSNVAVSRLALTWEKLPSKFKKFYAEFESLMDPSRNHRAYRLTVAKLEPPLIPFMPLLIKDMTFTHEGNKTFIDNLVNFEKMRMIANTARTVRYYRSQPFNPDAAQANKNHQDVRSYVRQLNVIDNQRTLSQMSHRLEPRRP
# Rap guanine nucleotide exchange factor 3 (Homo sapiens), sequence (O95398 whole entry, looked up): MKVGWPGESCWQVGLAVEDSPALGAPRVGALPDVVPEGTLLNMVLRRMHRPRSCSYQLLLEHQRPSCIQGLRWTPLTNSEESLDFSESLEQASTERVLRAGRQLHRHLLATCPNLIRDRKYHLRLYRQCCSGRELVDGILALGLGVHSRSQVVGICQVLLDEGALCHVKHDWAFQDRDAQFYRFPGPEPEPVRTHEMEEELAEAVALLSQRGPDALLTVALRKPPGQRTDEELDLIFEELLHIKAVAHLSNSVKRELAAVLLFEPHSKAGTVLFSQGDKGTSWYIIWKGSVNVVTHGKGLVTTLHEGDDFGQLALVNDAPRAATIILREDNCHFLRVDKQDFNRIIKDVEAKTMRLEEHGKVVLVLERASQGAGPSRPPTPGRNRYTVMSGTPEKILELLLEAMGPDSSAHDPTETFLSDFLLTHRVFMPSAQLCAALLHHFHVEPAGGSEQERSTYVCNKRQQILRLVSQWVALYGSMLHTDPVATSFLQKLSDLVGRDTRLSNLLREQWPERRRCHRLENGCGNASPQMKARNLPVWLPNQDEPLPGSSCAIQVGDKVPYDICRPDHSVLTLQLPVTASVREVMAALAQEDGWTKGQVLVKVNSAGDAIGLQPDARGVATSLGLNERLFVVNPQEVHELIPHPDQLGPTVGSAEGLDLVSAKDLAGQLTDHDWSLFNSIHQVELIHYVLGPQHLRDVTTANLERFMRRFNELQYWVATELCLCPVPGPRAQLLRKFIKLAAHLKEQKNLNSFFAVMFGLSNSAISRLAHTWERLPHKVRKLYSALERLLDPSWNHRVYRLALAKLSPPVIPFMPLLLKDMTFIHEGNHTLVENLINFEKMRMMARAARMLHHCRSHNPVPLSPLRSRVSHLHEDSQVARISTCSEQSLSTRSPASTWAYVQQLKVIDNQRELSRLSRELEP
# Papain (Carica papaya), sequence (P00784 whole entry, looked up, the tested form may be a part): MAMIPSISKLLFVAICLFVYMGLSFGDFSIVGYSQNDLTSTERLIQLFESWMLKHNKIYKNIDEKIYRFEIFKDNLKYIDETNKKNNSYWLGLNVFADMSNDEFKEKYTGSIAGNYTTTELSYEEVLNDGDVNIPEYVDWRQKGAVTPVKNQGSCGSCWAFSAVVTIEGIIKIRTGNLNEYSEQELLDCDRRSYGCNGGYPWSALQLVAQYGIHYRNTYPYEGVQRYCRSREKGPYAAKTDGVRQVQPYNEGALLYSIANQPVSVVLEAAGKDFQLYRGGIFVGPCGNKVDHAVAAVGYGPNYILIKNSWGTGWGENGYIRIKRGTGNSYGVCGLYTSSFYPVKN
smiles,measurement,setting,value
CCC(C)(C)C(=O)O[C@H]1C[C@@H](C)C=C2C=C[C@H](C)[C@H](CC[C@@H]3C[C@@H](O)CC(=O)O3)[C@H]21,Potency,[1],inactive
same,Potency,[2],inactive
CN(C)CCc1c[nH]c2ccc(CS(=O)(=O)N3CCCC3)cc12,Potency,[1],inactive
same,Potency,[2],inactive
same,"activity change, negative = inhibition",[2],-5.24%
Nc1ccc(O)c(C(=O)O)c1,Potency,[1],inactive
same,"activity change, negative = inhibition",[2],2.37%
CCn1cc(C(=O)O)c(=O)c2cc(F)c(N3CCNCC3)cc21,Potency,[1],inactive
same,Potency,[2],inactive
same,"activity change, negative = inhibition",[2],-15.8%
CC(=O)SC[C@@H](C)C(=O)N1CCC[C@H]1C(=O)N[C@@H](Cc1ccccc1)C(=O)O,Potency,[1],inactive
same,"activity change, negative = inhibition",[2],-7.21%
CC(C)[N+](C)(CCOC(=O)C1c2ccccc2Oc2ccccc21)C(C)C,Potency,[1],inactive
same,"activity change, negative = inhibition",[2],2.34%
O=NN(CCCl)C(=O)NC1CCCCC1,Potency,[1],inactive
same,Potency,[2],inactive
same,"activity change, negative = inhibition",[2],-8.29%
N[C@@H]1CONC1=O,Potency,[1],inactive
same,Potency,[2],inactive
same,"activity change, negative = inhibition",[2],-2.51%
Cn1c(=O)c2c(ncn2CC(O)CO)n(C)c1=O (stereo not drawn),Potency,[1],inactive
same,Potency,[2],inactive
same,"activity change, negative = inhibition",[2],4.29%
CC(S)C(=O)NCC(=O)O (stereo not drawn),Potency,[1],inactive
same,Potency,[2],inactive
same,"activity change, negative = inhibition",[2],-22.2%
NNc1nncc2ccccc12,Potency,[1],inactive
same,Potency,[2],inactive
same,"activity change, negative = inhibition",[2],83.2% [at 27.1 µM]
CS(=O)(=O)OCCCCOS(C)(=O)=O,Potency,[1],inactive
same,Potency,[2],inactive
same,"activity change, negative = inhibition",[2],-16.9%
O=c1c(O)c(-c2ccc(O)c(O)c2)oc2cc(O)cc(O)c12,Potency,[1],inactive
same,Potency,[2],inactive
same,"activity change, negative = inhibition",[2],-12.3%
CC1Cc2ccccc2N1NC(=O)c1ccc(Cl)c(S(N)(=O)=O)c1 (stereo not drawn),Potency,[1],inactive
same,Potency,[2],inactive
same,"activity change, negative = inhibition",[2],3.64%
NC(=O)C(c1ccccc1)(c1ccccc1)[C@@H]1CCN(CCc2ccc3c(c2)CCO3)C1,Potency,[1],inactive
same,"activity change, negative = inhibition",[2],-1.98%
O[C@@H]1CO[C@H]2[C@@H]1OC[C@@H]2O,Potency,[1],inactive
same,Potency,[2],inactive
CN(C)c1ccc(O)c2c1C[C@H]1C[C@H]3[C@H](N(C)C)C(=O)C(C(N)=O)=C(O)[C@@]3(O)C(=O)C1=C2O,Potency,[1],inactive
same,"activity change, negative = inhibition",[2],-8.61%
CC(C(=O)O)c1cccc(C(=O)c2ccccc2)c1 (stereo not drawn),Potency,[1],inactive
same,Potency,[2],inactive
same,"activity change, negative = inhibition",[2],-2.03%
NC(=O)OCC(COC(N)=O)c1ccccc1,Potency,[1],inactive
same,Potency,[2],inactive
same,"activity change, negative = inhibition",[2],-1.23%
Cc1ccc(C)c(OCCCC(C)(C)C(=O)O)c1,Potency,[1],inactive
same,Potency,[2],inactive
same,"activity change, negative = inhibition",[2],-8.37%
CCN(CCO)CCCC(C)Nc1ccnc2cc(Cl)ccc12 (stereo not drawn),"activity change, negative = cytotoxicity",[1],-4.65% [at 5.25 µM] (inactive) and -23.5% [at 5.25 µM] (inactive)
same,"activity change, negative = inhibition",[2],-16.5% [at 5.25 µM]
same,outcome,[2],inactive [at 5.25 µM]
CO[C@@]12[C@H](COC(N)=O)C3=C(C(=O)C(C)=C(N)C3=O)N1C[C@@H]1N[C@@H]12,Potency,[1],inactive
same,Potency,[2],4.47 µM (active)
same,"activity change, negative = inhibition",[2],-40.7%
CCCC(CCC)C(=O)O,Potency,[1],inactive
same,Potency,[2],inactive
same,"activity change, negative = inhibition",[2],-12.6%
COc1ccc(Cl)cc1C(=O)NCCc1ccc(S(=O)(=O)NC(=O)NC2CCCCC2)cc1,Potency,[1],inactive
same,"activity change, negative = inhibition",[2],4.27%
CCC1(c2ccccc2)C(=O)NCNC1=O,Potency,[1],inactive
same,Potency,[2],inactive
same,"activity change, negative = inhibition",[2],-9.71%
COc1cc(NC(C)CCCN)c2ncccc2c1 (stereo not drawn),Potency,[1],inactive
same,"activity change, negative = inhibition",[2],2.06%
CCCN[C@H]1CCc2nc(N)sc2C1,Potency,[1],inactive
same,Potency,[2],inactive
same,"activity change, negative = inhibition",[2],-3.81%
Cc1ncc([N+](=O)[O-])n1CCO,Potency,[1],inactive
same,"activity change, negative = inhibition",[2],-22%
COC[C@H]1OC(=O)c2coc3c2[C@@]1(C)C1=C(C3=O)C2CCC(=O)[C@@]2(C)C[C@H]1OC(C)=O (stereo partly drawn),Potency,Papain (Carica papaya),inactive
O=c1[nH]c2ccccc2n1C1CCN(CCCC(c2ccc(F)cc2)c2ccc(F)cc2)CC1,Potency,Papain (Carica papaya),inactive
same,Potency,[3],23.7 µM (active) and 5.78 µM (active)
same,Potency,[4],16.8 µM (active) and 5.78 µM (active)
same,Potency,[5],inactive
same,outcome,[6],inactive
same,outcome,[7],inactive
C[C@]12C/C(=C/O)C(=O)C[C@@H]1CC[C@@H]1[C@@H]2CC[C@@]2(C)[C@H]1CC[C@]2(C)O,Potency,[3],13.3 µM (active)
same,Potency,[4],23.7 µM (active)

# — PubChem BioAssay (NCATS)
